Experimental data taken from PubChem BioAssay (NCI).
About 79,000 compounds went through this panel and 15% of them were active in at least one assay; those are over-represented in the sample as a whole. A number with no mark means an inactive call. Activity calls are given as the source filed them. Cut-off read from the data, not from the text of the source: active = growth inhibition above about 70%; inactive = the rest. Where a SMILES comes first, the peptide text is derived from it. The star is where a group is joined. Cbz = O=C(OCc1ccccc1)*

What was measured:
[1] = NCI Yeast Anticancer Drug Screen. Data for the rad50 strain (AID 155);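 note: 0% = growth of vehicle-only cultures of the same strain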; conditions: S. cerevisiae rad50 strain growth inhibition; at 50.0 µM; stronger effect = higher value
How it was run: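 Inhibition values express reduced yeast growth in compound-treated cultures relative to vehicle-treated controls.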

[2] = NCI Yeast Anticancer Drug Screen. Data for the mec2-1 strain (AID 157); conditions: S. cerevisiae mec2-1 strain, at 50.0 µM, stronger effect = higher value
How it was run: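 Growth inhibition is read against vehicle-treated controls after compound exposure of the mec2-1 yeast strain, which is defective in DNA damage repair or cell cycle control.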

[3] = NCI Yeast Anticancer Drug Screen. Data for the sgs1 mgt1 strain (AID 161);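 note: 0% = growth of cultures given vehicle only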; conditions: S. cerevisiae sgs1 mgt1 strain, at 50.0 µM, stronger effect = higher value
How it was run: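 Yeast cells carrying a defined DNA-repair defect were exposed to test compounds. Growth inhibition was measured relative to vehicle-treated controls.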

[4] = NCI Yeast Anticancer Drug Screen. Data for the cln2 rad14 strain (AID 165);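 note: 0% = growth equal to vehicle treated cultures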; conditions: S. cerevisiae cln2 rad14 strain, at 50.0 µM, stronger effect = higher value
How it was run: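 Growth inhibition, relative to vehicle-treated controls, is the read-out. The test organism is a yeast strain with defined genetic alterations, cln2 rad14.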

[5] = NCI Yeast Anticancer Drug Screen. Data for the bub3 strain (AID 167); conditions: S. cerevisiae bub3 mutant strain, at 50.0 µM, stronger effect = higher value
How it was run: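 Steps: expose the mutant yeast strain to compound; grow alongside vehicle-treated cultures; measure growth; express inhibition against the vehicle cultures.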

[6] = NCI Yeast Anticancer Drug Screen. Data for the mlh1 rad18 strain (AID 175); conditions: S. cerevisiae mlh1 rad18 strain growth inhibition; at 50.0 µM; stronger effect = higher value
How it was run: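 Cells of a genetically altered yeast strain, deficient in DNA damage repair, were treated with compound. Their growth was then compared with that of vehicle-treated cultures to give inhibition.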

Structure (SMILES) | growth inhibition [1] | growth inhibition [2] | growth inhibition [3] | growth inhibition [4] | growth inhibition [5] | growth inhibition [6]
N=C1N=C(N)c2cc3c(cc21)SCCSCCCSCCS3 | 6.05% | 1.95% | 2.6% | 9.15% | 4.2% | 30.4%
C[n+]1cccc2cccc(N)c21 | 22.1% | 0.1% | 11.3% | -5.65% | 15.5% | 5.6%
Cc1ccc2c(c1)C(C)CC2(C)C (centres undefined) | 1.8% | -6.55% | -4.6% | 3.65% | 8.95% | 2.15%
Cc1ncc(CO)c(/C=N/NC(=O)c2ccncc2)c1O | 14.3% | 9.4% | 11.7% | -35.5% | 15.8% | 17.6%
COC(=O)c1[nH]c(C)c(C(=O)OC)c1C | -8.5% | -27.7% | -3.1% | -5% | -13.2% | -12.8%
O=C1c2cc([N+](=O)[O-])sc2C(=O)c2ccsc21 | 88.6% (active) | 89.3% (active) | 91.2% (active) | 90.2% (active) | 91.1% (active) | 90.7% (active)
COc1ccc(N=Nc2c(C)c(C#N)c(=S)n(C3OC(CO)C(O)C(O)C3O)c2C)cc1 (centres undefined) | 16.1% | 14.1% | 46.6% | 7.9% | 28.1% | 21.7%
Cc1ccc(C(c2ccc(C)c(C)c2)C(O)C(O)C(O)CO)cc1C (centres undefined) | 20% | -2.25% | 0.65% | 12.9% | 6.7% | 8.85%
CSC(/C=C/c1ccccc1)=Nc1ccccc1 | 3.2% | 11.9% | -0.9% | -21.6% | 23.6% | 15%
NC1(C(=O)OCc2ccccc2)CCCC1 | 18.6% | -5.45% | -14.1% | 1.9% | -1.7% | 37.9%
O=C(O)Cc1ccc(-c2ccccc2)cc1 | 29.1% | 23.6% | 21.2% | 6.45% | 20.5% | 25.4%
Cc1cc(C)cc(C(=O)NCc2ccc[n+]([O-])c2)c1 | -10.3% | -5.6% | -6.35% | -11.9% | 0.4% | 17.6%
CC(=O)OC12C(C)=C(C)C(=O)N1c1ccccc1N2C(C)=O (centres undefined) | -20.8% | 2.55% | 6.7% | 15.9% | 6.15% | 11.1%
CC(C)c1ccc(/C(O)=C/C(=O)C(=O)/C=C(/O)c2ccc(C(C)C)cc2)cc1 | 31.4% | 2.25% | 1.25% | 9.6% | 2.5% | 10.7%
CN1C=CC(=Cc2ccccc2)C=C1 | 3.3% | 5.85% | -6.45% | -25% | -10.8% | 1.4%
O=c1[nH]c2nc[nH]c(=O)c2[nH]1 | 0.25% | -7.6% | 5.1% | -11.8% | -6.05% | 6.05%
Clc1ccc(/C=C/c2nc3ccccc3s2)cc1Cl | -13.8% | -23.6% | 3.1% | 9.95% | 27.2% | -16.2%
O=C(O)c1cc2c(c(C(=O)O)c1O)CCCC2 | 11.3% | -19.6% | 9.95% | -23.2% | -6.35% | -4.85%
COc1ccc2[nH]c(C)cc2c1CN | -0.65% | -14.3% | 15.1% | -24.9% | -20.2% | 26.4%
Cc1ccc(-n2cc(-c3ccc(Cl)cc3)c3c2N=CN2NC(c4cccs4)=NC32)cc1 (centres undefined) | -32.8% | -5.8% | -18.9% | 5.5% | -16.7% | -17.3%

Structure (SMILES) | growth inhibition [1] | growth inhibition [2] | growth inhibition [3] | growth inhibition [4] | growth inhibition [5] | growth inhibition [6]
O=C(O)C1CCCCC1C(=O)O.[NH-]C1CCC1.[NH2-].[Pt+2] (centres undefined) | 99.2% (active) | 99.3% (active) | 99.4% (active) | 99.3% (active) | 99% (active) | 99.1% (active)
N#CCc1nc2ccccc2[nH]1 | 7.95% | -6.95% | -9.35% | 3.1% | 6.25% | 3.3%
Oc1c(Cl)c(Cl)c(O)c2ccccc12 | -3.7% | -0.95% | 7.15% | 44.2% | 8.1% | -52.9%
O=c1c2c(sc3ccccc13)CCC2 | 1.95% | 18.6% | -1.55% | 46.9% | -11.8% | -0.9%
CCOC(=O)CCC(NC(=O)C(CCC(=O)O)NC(=O)OCc1ccccc1)C(=O)OCC (stereo not drawn) (Cbz-Glu-Glu(OEt)-OEt; configuration not given here) | 26.4% | -6.25% | -1.85% | -13.4% | 0.05% | 0.05%
CCN(C(=O)NC(C)(C)C)c1cccc(C)c1 | 3.15% | -1.9% | 0.35% | -19.6% | -0.3% | 5.8%
O=S(=O)(O)c1cc[n+]([O-])cc1 | 1.6% | 12.7% | -2.8% | 32.5% | 11.8% | -8.65%
Cn1nc2c(c1-c1cccnc1)CCCc1ccccc1-2 | 10.1% | 24.6% | 13.7% | -15.4% | 69.3% | 28.9%
NC(=S)NNC(=O)c1cccs1 | -9.9% | -10.2% | 22.6% | 3.35% | 7.05% | 9.75%
COc1ccccc1N1C(=O)C2c3[nH]c4ccccc4c3C3CCC(C(C)(C)C)CC3C2C1=O (centres undefined) | 17.8% | -11.3% | -4.2% | -12.2% | -16.2% | 5.5%
Cc1ccc2c(c1)CN(C)c1ccc(C)cc1CN2C | 17.4% | -11.8% | 22.9% | 21.8% | 9.65% | 31.1%
CN(/N=C/C=N/N(C)C1=NCCCN1)C1=NCCCN1 | -0.95% | 1.15% | 3.8% | 9.1% | 13.2% | -6.35%
O=C(O)c1ccccc1C(=O)OCc1ccccc1 | -0.15% | 16.1% | 6.25% | -11.2% | 8.25% | 11.9%
C/C(CC(=O)Nc1ccc(C)c(C)c1)=N\N(c1ccccc1)c1ccccc1 | -16.6% | -13.8% | -27% | -3.4% | -17.6% | -20.5%
CC(=O)CC(=O)NC12CC3CC(CC(C3)C1)C2 | -12.4% | -18.3% | -27.6% | -3.95% | -23.1% | -1.55%
COc1ccc(C(C)=O)c(C)c1OC | 22.6% | 3.65% | 19.6% | 10.4% | -22.2% | 15.2%
COC(=O)C1CC23CCCC12CC3 (centres undefined) | 21.6% | -1.25% | 2.3% | -66.7% | 8.05% | -7.05%
O=C(Nc1ccc(C(=O)O)cc1)OCc1ccccc1 | 1.65% | 8.75% | 15.5% | -36% | 2.5% | -7.7%
CC[C@H](O)[C@H](C)C=C1SCCCS1 | -14.3% | -42.2% | 19.9% | 25.1% | -43.8% | -43.6%
